# Measured values from PubChem BioAssay (EPA / NIEHS).
# Inconclusive results are not listed. Calls of active or inactive are those of the source. How the source made its calls: active means hit-call score of the fitted dose curve at least 0.9, where 1 is the maximum; inconclusive means response in the unintended direction; inactive means score below 0.9.
# Molecular target: human Fibroblast Growth Factor Receptor 1 (FGFR1), FGFR1 (gene 2260) (UniProt P11362)
# Test: NVS_ENZ_hFGFR1: NovaScreen (NVS) Enzymatic Assay for human Fibroblast Growth Factor Receptor 1 (FGFR1) (AID 2283159);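 on AC50: hits lower the signal so potencies describe inhibitors of the kinase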
# Method: NVS_ENZ_hFGFR1 is a biochemical, single-readout assay that uses extracted gene-proteins in a cell-free assay. Measurements were taken 1 hour after chemical dosing in a 384-well plate.NVS_ENZ_hFGFR1 is one of one assay component(s) measured or calculated from the NVS_ENZ_hFGFR1 assay. It is designed to make measurements of enzyme activity, a form of enzyme reporter, as detected with fluorescence intensity signals by Fluorescence and electrophoretic mobility shift technology.Data from the assay component NVS_ENZ_hFGFR1 was analyzed into 1 assay endpoint. This assay endpoint, NVS_ENZ_hFGFR1, was analyzed in the positive analysis fitting direction relative to DMSO as the negative control and baseline of activity. Using a type of enzyme reporter, loss-of-signal activity can be used to understand changes in the enzymatic activity as they relate to the gene FGFR1. Furthermore, this assay endpoint can be referred to as a primary readout, because this assay has produced multiple assay endpoints where this one serves a enzymatic activity function. To generalize the intended target to other relatable targets, this assay endpoint is annotated to the kinase intended target family, where the subfamily is receptor tyrosine kinase.
# Binding assays used specific radioligands (tritiated, iodinated) with non-radioactive competitive displacement ligands in agonist or antagonist protocols (as indicated) and various reference compounds and inhibitors to titrate specific binding to receptors and transporters. Most enzyme assays (CYPs, kinases, phosphatases, proteases, HDACs) used recombinant protein and specific substrates (fluorescence mostly, some colorimetric and radioactive) and inhibitors, followed by a biochemical separation of substrate and product. All assays for the biochemical HTS were initially run in duplicate at a single concentration (10 uM for CYP450 assays and 25 uM for all others). […] Each assay was run with positive and negative controls, and concurrent controls on every plate. The follow-up (secondary) screen tested active chemical-pairs in concentration series, as well as a few additional assays not tested in the primary screen, some selected negative inactives, and several cases re-run in the concentration series for confirmatory purposes.
# Chain of human Fibroblast Growth Factor Receptor 1 (FGFR1), FGFR1 (gene 2260) (P11362 whole entry, looked up): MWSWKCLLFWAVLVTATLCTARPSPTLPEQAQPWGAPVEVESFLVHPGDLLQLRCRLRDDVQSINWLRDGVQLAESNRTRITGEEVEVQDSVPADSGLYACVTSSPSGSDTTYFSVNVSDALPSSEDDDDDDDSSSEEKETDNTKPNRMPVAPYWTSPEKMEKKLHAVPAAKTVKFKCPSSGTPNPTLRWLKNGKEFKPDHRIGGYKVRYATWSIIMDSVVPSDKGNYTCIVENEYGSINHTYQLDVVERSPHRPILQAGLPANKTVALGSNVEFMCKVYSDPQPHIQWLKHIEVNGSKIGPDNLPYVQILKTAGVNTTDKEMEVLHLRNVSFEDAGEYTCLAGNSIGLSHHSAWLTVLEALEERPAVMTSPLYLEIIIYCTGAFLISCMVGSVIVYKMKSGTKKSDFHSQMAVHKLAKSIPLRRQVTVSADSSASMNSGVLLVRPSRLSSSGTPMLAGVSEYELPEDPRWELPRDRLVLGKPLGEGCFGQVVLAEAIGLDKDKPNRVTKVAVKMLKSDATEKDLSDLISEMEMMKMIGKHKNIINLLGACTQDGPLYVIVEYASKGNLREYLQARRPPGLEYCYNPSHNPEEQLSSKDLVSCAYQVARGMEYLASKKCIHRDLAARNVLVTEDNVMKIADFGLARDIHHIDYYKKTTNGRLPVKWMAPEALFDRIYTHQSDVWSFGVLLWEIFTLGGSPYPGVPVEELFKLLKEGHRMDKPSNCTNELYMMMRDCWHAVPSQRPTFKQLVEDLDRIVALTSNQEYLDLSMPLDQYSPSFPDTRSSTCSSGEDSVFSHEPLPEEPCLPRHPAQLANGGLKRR
SMILES,outcome,AC50
c1cc2ccc3cccc4ccc(c1)c2c34,inactive,
Cc1cc2c3c(c1)C(c1ccccc1)=N[C@@H](NC(=O)c1ccncc1)C(=O)N3CC2,inactive,
O=C(N[C@H]1CN2CCC1CC2)c1cc2ccoc2cn1,inactive,
CC(c1ccc(O)cc1)(c1ccc(O)cc1)c1ccc(O)cc1,,25 µM (active)
ClC(Cl)=C(c1ccc(Cl)cc1)c1ccc(Cl)cc1,inactive,
CC1=C2C[C@H]3[C@@H](CC=C4C[C@@H](O)CC[C@@]43C)[C@@H]2CC[C@]12O[C@@H]1C[C@H](C)CN[C@H]1[C@H]2C,,21.1 µM (active)
C=CC(=O)NCNC(=O)C=C,inactive,
CCCCCCOC(=O)c1ccccc1C(=O)OCCCCCC,inactive,
CCC(C)c1cc([N+](=O)[O-])cc([N+](=O)[O-])c1O (stereo not given),inactive,
Cc1ccccc1CO[C@@H]1C[C@@]2(C(C)C)CC[C@]1(C)O2,inactive,
O=S(=O)(O)C(F)(F)C(F)(F)C(F)(F)C(F)(F)C(F)(F)C(F)(F)F,inactive,
Clc1ccc(C(c2ccccc2Cl)C(Cl)(Cl)Cl)cc1 (stereo not given),inactive,
O=C(O)C(F)(F)C(F)(F)C(F)(F)C(F)(F)C(F)(F)C(F)(F)C(F)(F)C(F)(F)F,inactive,
Cc1cccc([N+](=O)[O-])c1,inactive,
O=S(=O)(O)C(F)(F)C(F)(F)C(F)(F)C(F)(F)F,inactive,
